Activity calls are given as the source filed them. How the source made its calls: active means hit-call score of the fitted dose curve at least 0.9, where 1 is the maximum; inactive means score below 0.9.

The nature of experiment [1]: ATG_ISRE_CIS: Attagene CIS-FACTORIAL HepG2 Assay for human Interferon Regulatory Factor 1 (IRF1) binding to an Interferon-Stimulated Response Element (ISRE) (AID 2282948). Conditions: HepG2 ISRE cis-reporter (Attagene), mRNA transcription readout; actives raise or lower the signal. An outline of the steps:
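Signal reflects induction or loss of ISRE-linked reporter mRNA in transiently transfected HepG2 cells after a 24 h treatment, detected by fluorescent RT-PCR fragments on capillary electrophoresis and normalised to DMSO.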

Experiment [2] in a line: ATG_M_32_CIS: Attagene CIS-FACTORIAL HepG2 Assay for M32 Transcription Factor (Internal Marker) (AID 2282949).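 Further: background control marker of the multiplexed CIS panel rather than a real target.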 Conditions: HepG2 Attagene cis-factorial M32 reporter, mRNA; actives raise or lower the signal. In outline: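 Using DMSO as baseline, bidirectional curve fits were applied to reporter mRNA signals. These came from transiently transfected HepG2 cells exposed for 24 h, with RNA analysed by RT-PCR, FAM primer extension, HpaI digestion and CE.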

The nature of experiment [3]: ATG_M_06_CIS: Attagene CIS-FACTORIAL HepG2 Assay for M06 Transcription Factor (Internal Marker) (AID 2282950). Conditions: HepG2 Attagene CIS-FACTORIAL M06 internal marker reporter; actives raise or lower the signal. An outline of the steps:
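Internal background marker within multiplexed cis-reporter HepG2 system. Cells transiently transfected, dosed 24 h; reporter mRNA measured by RT-PCR, HpaI digestion and capillary electrophoresis. Bidirectional fit relative to DMSO.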

Experiment [4] concerns the target Hypoxia-inducible factor 1-alpha (Homo sapiens) (UniProt Q16665). Briefly: ATG_HIF1a_CIS: Attagene CIS-FACTORIAL HepG2 Assay for human Hypoxia Inducible Factor 1 (HIF1A) (AID 2282951). Conditions: HepG2 Attagene cis-factorial HIF1a reporter transcription; actives raise or lower the signal. An outline of the steps: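 Activity is fitted in both directions relative to DMSO. Reporter transcripts are read by RT-PCR, fluorescent primer extension and capillary electrophoresis after 24 h chemical treatment. The cells are HepG2 carrying transiently transfected cis-element-driven reporter units responding to endogenous factors.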

The target of experiment [5] is Hepatocyte nuclear factor 6 (Homo sapiens) (UniProt Q9UBC0). Briefly: ATG_HNF6_CIS: Attagene CIS-FACTORIAL HepG2 Assay for human Hepatocyte Nuclear Factor 6 (HNF6) (AID 2282952). Conditions: HepG2 Attagene cis-factorial HNF6 reporter transcription; actives raise or lower the signal. In outline:
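Using cis-element reporters in HepG2 liver cells, the assay tracks endogenous factor-driven transcription 24 h post-dosing. Signal comes from 6-FAM-labelled, HpaI-digested RT-PCR fragments, with gain or loss scored against DMSO.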

Experiment [6] concerns the target Heat shock factor protein 1 (Homo sapiens) (UniProt Q00613). Briefly: ATG_HSE_CIS: Attagene CIS-FACTORIAL HepG2 Assay for human Heat Shock Transcription Factor 1 (HSE) (AID 2282953). Conditions: HepG2 HSE cis-reporter, Attagene RNA transcription; actives raise or lower the signal. In outline:
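HepG2 cells transfected with cis-promoter reporter units sensing endogenous transcription factor activity; reporter mRNA quantified 24 h post-dose by RT-PCR and capillary electrophoresis of 6-FAM-labelled products. Bidirectional fitting against DMSO.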

The nature of experiment [7]: ATG_MRE_CIS: Attagene CIS-FACTORIAL HepG2 Assay for human Metal Responsive Element (MRE) (AID 2282954). Conditions: HepG2 MRE cis-reporter transcription, Attagene multiplex; actives raise or lower the signal. In outline: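 Readout: capillary electrophoresis of 6-FAM-labelled, HpaI-digested RT-PCR reporter products. System: HepG2 cells carrying transient multiplexed cis reporters, dosed 24 h. Analysis: bidirectional fit, DMSO baseline.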

A short description of experiment [8]: ATG_PXRE_CIS: Attagene CIS-FACTORIAL HepG2 Assay for human Pregnane X Receptor Element (PXRE) (AID 2282957). Conditions: HepG2 Attagene CIS-FACTORIAL PXRE reporter, mRNA; actives raise or lower the signal. In outline:
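Using HepG2 transfected with multiple reporter transcription units, endogenous factor-driven transcription was scored as reporter mRNA after 24 h exposure.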

Experiment [9] is described as follows: ATG_RORE_CIS: Attagene CIS-FACTORIAL HepG2 Assay for human RAR-related Orphan Receptor Element (RORE) (AID 2282959). Conditions: HepG2 Attagene cis-factorial RORE reporter, mRNA; actives raise or lower the signal. In outline:
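RORE reporter transcripts reflecting endogenous factor activity were read after 24 h compound exposure of transfected HepG2 cells, using reverse transcription, PCR, fluorescent labelling and capillary electrophoresis sizing. Gain or loss fitted against DMSO.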

Experiment [10] is described as follows: ATG_Sox_CIS: Attagene CIS-FACTORIAL HepG2 Assay for human SRY-box transcription factor (SOX) (AID 2282960). Conditions: HepG2 Attagene cis-factorial SOX reporter, mRNA; actives raise or lower the signal. In outline: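 Reporter transcripts, measured by RT-PCR and capillary electrophoresis of labelled fragments, report endogenous SOX transcription factor activity. Transiently transfected human HepG2 cells receive chemical for 24 h; changes in either direction are fitted relative to DMSO.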

The target in experiment [11] is Transcription factor Sp1 (Homo sapiens) (UniProt P08047). Briefly: ATG_Sp1_CIS: Attagene CIS-FACTORIAL HepG2 Assay for human Specificity Protein 1 (Sp1) (AID 2282961). Conditions: HepG2 Sp1 cis-reporter transcription, actives raise or lower the signal. An outline of the steps:
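Read-out is reporter transcript level, measured by RT-PCR and fluorescent capillary electrophoresis after 24 h chemical treatment. System: transiently transfected HepG2 cells reporting endogenous transcription factor activity; gain or loss fitted against DMSO baseline.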

Experiment [12] in a line: ATG_SREBP_CIS: Attagene CIS-FACTORIAL HepG2 Assay for human Sterol Regulatory Element Binding (SREBP) (AID 2282962). Conditions: HepG2 Attagene cis-factorial SREBP reporter, mRNA; actives raise or lower the signal. An outline of the steps:
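Values derive from bidirectional curve fitting with DMSO as baseline. The underlying measurement is reporter mRNA from cis-element-regulated units in transiently transfected HepG2, quantified by RT-PCR and capillary electrophoresis after 24 h exposure.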

Experiment [13] in a line: ATG_TA_CIS: Attagene CIS-FACTORIAL HepG2 Assay for human TA Basal Promoter (AID 2282964). Conditions: HepG2 Attagene CIS-factorial TA basal promoter reporter; actives raise or lower the signal. An outline of the steps: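 HepG2 cells transiently transfected with multiple reporter units under cis promoter elements, reporting endogenous transcription factor activity; this endpoint tracks the TA basal promoter as background control. Reporter mRNA after 24 h dosing measured by RT-PCR/capillary electrophoresis; bidirectional fits versus DMSO.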

Experiment [14] in a line: ATG_TCF_b_cat_CIS: Attagene CIS-FACTORIAL HepG2 Assay for human T-Cell-Factor with beta-catenin (TCF/b-cat) (AID 2282965). Conditions: HepG2 TCF/beta-catenin cis-reporter transcription, actives raise or lower the signal. An outline of the steps:
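In this cis-format system, transfected HepG2 cells report endogenous transcription factor activity. Readout after 24 h exposure is reporter transcript abundance from RT-PCR and capillary electrophoresis, analysed for gain or loss of signal versus DMSO.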

Experiment [15] concerns the target Paired box protein Pax-6 (Homo sapiens) (UniProt P26367). Briefly: ATG_Pax6_CIS: Attagene CIS-FACTORIAL HepG2 Assay for human Paired Box 6 (PAX6) (AID 2282956). Conditions: HepG2 CIS-FACTORIAL PAX6 reporter transcription, RNA readout; actives raise or lower the signal. An outline of the steps: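 Values derive from bidirectional curve fitting of reporter mRNA signal relative to DMSO. HepG2 cells bearing transfected cis-regulated MRTUs were exposed for 24 h; transcripts were read by RT-PCR and capillary electrophoresis.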

Experiment [16] has as its target Signal transducer and activator of transcription 3 (Homo sapiens) (UniProt P40763). Briefly: ATG_STAT3_CIS: Attagene CIS-FACTORIAL HepG2 Assay for human Signal Transducer and Activator of Transcription 3 (STAT3) (AID 2282963). Conditions: HepG2, Attagene cis-factorial STAT3 reporter transcription; actives raise or lower the signal. In outline:
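Uses human liver HepG2 transiently carrying cis-regulated reporter transcription units. Following 24 h dosing, reporter mRNA induction was detected by RT-PCR and capillary electrophoresis, analysed bidirectionally versus DMSO.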

The nature of experiment [17]: ATG_GRE_CIS: Attagene CIS-FACTORIAL HepG2 Assay for human Glucocorticoid Response Elements (GRE) (AID 2282947). Conditions: HepG2 GRE cis-reporter, Attagene multiplex mRNA; actives raise or lower the signal. In outline: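 HepG2, transient cis-reporter transfection, 24 h. Reporter mRNA: RT-PCR then CE, fluorescence. Fit both directions vs DMSO.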
Experiment [18] in a line: ATG_PBREM_CIS: Attagene CIS-FACTORIAL HepG2 Assay for human Phenobarbital-responsive Enhancer Module (PBREM) (AID 2282955). Conditions: HepG2 PBREM cis-reporter, Attagene multiplexed transcription; actives raise or lower the signal. An outline of the steps: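 Endogenous transcription factor activity was read from reporter transcripts in transiently transfected human HepG2 liver cells after 24 h dosing. RT-PCR products were fluorescently labelled, HpaI-cut and sized by capillary electrophoresis; activity fitted bidirectionally against DMSO baseline.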

The nature of experiment [19]: ATG_PPRE_CIS: Attagene CIS-FACTORIAL HepG2 Assay for human Peroxisome Proliferator-activated Response Element (PPRE) (AID 2282958). Conditions: HepG2 PPRE cis-element reporter, Attagene transcription factor profiling; actives raise or lower the signal. An outline of the steps:
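Endogenous PPRE-driven transcription is measured in HepG2 cells carrying transfected multi-reporter constructs. Reporter transcripts are quantified by RT-PCR, HpaI digestion and capillary electrophoresis 24 h after dosing. DMSO baseline, bidirectional fit.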

Chain of Hypoxia-inducible factor 1-alpha (Homo sapiens) (Q16665 whole entry, looked up): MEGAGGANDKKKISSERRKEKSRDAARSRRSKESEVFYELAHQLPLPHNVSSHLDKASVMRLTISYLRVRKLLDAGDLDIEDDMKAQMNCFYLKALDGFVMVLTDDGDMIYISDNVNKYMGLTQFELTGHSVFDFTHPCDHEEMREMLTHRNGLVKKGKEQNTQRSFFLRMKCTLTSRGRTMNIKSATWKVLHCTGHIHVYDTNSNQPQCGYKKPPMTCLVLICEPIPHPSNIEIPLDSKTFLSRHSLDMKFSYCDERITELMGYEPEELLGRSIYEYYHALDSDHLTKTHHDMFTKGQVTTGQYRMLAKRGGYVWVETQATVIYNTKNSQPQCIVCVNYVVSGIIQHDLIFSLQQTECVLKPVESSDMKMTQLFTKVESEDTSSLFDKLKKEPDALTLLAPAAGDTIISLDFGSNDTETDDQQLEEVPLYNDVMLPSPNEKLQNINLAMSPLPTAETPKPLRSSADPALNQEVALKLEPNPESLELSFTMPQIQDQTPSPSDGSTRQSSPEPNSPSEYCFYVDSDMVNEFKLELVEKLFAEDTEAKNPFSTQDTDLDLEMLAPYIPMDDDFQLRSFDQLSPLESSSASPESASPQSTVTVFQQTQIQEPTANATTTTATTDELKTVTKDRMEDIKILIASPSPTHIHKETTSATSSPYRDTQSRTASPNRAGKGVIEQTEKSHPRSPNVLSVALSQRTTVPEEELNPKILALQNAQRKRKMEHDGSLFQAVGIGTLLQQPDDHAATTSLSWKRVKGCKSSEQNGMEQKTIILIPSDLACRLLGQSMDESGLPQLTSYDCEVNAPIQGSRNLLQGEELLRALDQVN
Chain of Signal transducer and activator of transcription 3 (Homo sapiens) (P40763 whole entry, looked up): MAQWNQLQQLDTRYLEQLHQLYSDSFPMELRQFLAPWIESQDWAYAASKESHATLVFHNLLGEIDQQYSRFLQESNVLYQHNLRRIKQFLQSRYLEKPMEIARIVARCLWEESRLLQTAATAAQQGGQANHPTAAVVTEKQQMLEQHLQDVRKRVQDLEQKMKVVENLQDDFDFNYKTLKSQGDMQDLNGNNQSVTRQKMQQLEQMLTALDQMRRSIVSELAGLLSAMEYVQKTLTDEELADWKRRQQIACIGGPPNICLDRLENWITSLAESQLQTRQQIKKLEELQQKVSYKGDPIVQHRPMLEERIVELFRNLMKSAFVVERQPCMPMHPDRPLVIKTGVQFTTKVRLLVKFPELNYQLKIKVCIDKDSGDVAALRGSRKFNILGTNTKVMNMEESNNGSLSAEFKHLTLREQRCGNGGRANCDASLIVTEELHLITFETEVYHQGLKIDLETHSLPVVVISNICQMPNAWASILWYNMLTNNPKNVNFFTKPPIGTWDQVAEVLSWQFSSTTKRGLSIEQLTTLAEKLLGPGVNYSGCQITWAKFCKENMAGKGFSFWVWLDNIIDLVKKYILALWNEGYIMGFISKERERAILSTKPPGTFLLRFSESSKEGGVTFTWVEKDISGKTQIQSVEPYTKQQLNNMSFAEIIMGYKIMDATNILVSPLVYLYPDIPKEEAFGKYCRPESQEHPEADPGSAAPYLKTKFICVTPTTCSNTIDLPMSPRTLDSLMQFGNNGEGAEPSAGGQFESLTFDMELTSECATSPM
Chain of Heat shock factor protein 1 (Homo sapiens) (Q00613 whole entry, looked up): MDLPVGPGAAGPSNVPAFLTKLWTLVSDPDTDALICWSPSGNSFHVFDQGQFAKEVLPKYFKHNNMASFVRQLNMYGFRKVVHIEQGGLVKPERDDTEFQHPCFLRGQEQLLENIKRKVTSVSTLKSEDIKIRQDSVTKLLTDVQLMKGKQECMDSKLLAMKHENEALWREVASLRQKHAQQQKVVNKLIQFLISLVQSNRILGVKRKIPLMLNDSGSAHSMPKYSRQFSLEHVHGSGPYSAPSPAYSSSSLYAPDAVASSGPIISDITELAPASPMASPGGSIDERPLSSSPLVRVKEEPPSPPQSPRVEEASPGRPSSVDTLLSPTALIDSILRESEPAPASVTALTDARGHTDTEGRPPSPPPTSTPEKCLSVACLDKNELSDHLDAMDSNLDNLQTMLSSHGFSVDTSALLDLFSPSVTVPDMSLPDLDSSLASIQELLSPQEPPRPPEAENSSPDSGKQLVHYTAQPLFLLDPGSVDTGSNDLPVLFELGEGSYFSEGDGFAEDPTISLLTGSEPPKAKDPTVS
Chain of Paired box protein Pax-6 (Homo sapiens) (P26367 whole entry, looked up): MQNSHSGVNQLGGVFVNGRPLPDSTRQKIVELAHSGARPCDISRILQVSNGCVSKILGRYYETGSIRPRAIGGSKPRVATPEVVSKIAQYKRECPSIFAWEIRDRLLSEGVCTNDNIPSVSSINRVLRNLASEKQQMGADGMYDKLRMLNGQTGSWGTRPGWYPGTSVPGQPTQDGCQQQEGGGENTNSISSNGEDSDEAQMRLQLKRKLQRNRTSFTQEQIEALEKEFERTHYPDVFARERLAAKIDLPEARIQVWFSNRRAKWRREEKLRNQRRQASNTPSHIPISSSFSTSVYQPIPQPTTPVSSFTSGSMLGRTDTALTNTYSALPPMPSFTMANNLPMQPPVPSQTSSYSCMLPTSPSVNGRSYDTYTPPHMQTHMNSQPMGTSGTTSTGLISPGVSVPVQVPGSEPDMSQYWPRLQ
Chain of Hepatocyte nuclear factor 6 (Homo sapiens) (Q9UBC0 whole entry, looked up, the tested form may be a part): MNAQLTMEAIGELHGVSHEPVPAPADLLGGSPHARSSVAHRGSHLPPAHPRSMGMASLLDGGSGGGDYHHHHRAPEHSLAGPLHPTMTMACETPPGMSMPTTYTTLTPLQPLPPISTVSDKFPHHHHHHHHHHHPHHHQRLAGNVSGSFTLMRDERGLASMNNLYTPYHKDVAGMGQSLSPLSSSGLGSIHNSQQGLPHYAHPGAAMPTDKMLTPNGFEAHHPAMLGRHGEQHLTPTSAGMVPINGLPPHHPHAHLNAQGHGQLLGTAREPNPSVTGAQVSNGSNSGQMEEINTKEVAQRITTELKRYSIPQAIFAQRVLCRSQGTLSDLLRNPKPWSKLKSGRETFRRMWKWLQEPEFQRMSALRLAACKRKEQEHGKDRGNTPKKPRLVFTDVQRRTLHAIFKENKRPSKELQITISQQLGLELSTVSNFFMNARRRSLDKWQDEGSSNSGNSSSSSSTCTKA
Chain of Transcription factor Sp1 (Homo sapiens) (P08047 whole entry, looked up): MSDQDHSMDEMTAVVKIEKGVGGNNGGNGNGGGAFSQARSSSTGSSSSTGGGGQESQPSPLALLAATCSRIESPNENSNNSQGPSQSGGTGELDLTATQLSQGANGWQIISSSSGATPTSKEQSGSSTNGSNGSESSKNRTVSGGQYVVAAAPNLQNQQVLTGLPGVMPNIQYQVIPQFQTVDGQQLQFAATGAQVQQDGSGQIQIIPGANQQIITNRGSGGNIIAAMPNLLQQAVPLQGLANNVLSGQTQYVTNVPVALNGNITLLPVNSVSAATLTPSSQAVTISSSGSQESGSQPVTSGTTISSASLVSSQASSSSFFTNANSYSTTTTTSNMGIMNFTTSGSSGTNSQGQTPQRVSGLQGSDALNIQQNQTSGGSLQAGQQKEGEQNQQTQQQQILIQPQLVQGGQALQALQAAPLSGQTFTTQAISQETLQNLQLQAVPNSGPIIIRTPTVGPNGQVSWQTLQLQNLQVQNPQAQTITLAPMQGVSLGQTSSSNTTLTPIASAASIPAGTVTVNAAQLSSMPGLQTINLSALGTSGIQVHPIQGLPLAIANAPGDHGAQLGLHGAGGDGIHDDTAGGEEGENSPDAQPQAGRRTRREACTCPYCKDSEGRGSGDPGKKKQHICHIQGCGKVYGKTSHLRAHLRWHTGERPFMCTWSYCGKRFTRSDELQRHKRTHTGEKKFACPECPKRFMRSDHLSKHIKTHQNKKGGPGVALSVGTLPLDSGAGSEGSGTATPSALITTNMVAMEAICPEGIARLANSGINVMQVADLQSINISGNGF

As for `O=Cc1ccco1`, the outcome in experiment [1], in [2], in [3], in experiment [4], in experiment [5] and in [6] was inactive. Moreover, the compound was classed as inactive in experiment [7], in experiment [8], in experiment [9], in experiment [10], in [11] and in experiment [12]. In addition, the compound was classed as inactive in experiment [13] and in experiment [14].
The AC50 is the concentration giving half of the maximal activity seen. Regarding `N#CC(Br)(Br)C(N)=O`, the result in experiment [1], in experiment [2], in experiment [4], in experiment [5], in experiment [6] and in experiment [7] was inactive. The compound was classed as inactive in experiment [15], in [9], in [10], in [11], in [16] and in [13]. In addition, the AC50 in experiment [8] was 100 µM (active); in experiment [12] it was 169 µM (active); in experiment [14], 165 µM (active).
Consider `O=C(Nc1ccccc1)c1ccccc1I`, for which the outcome in [17], in experiment [1], in [2], in [4], in [5] and in [6] was inactive. Also, the result in experiment [7], in [18], in [19], in [9], in experiment [10] and in experiment [11] was inactive. Moreover, the result in experiment [16], in experiment [13] and in experiment [14] was inactive. Also, the AC50 in experiment [8] is 6.15 µM (active); in experiment [12], 42.1 µM (active).
As for `CCN(CC)CCO`, the call in experiment [17], in [1], in experiment [2], in experiment [4], in experiment [5] and in experiment [6] was inactive. Further, the compound was classed as inactive in [7], in experiment [18], in [15], in experiment [8], in experiment [9] and in [10]. The compound was called inactive in experiment [11], in experiment [12], in experiment [16], in [13] and in experiment [14].
Turning to `CC(O)CCO` (stereo not given), the result in [1], in experiment [2], in [3], in experiment [4], in experiment [5] and in [6] was inactive. The result in experiment [7], in experiment [18], in [9], in [10], in experiment [11] and in experiment [12] was inactive. Also, the result in experiment [13] and in experiment [14] was inactive. Besides, the AC50 in [8] was 27 µM (active).
For `OCCCBr`, the compound was called inactive in experiment [17], in [1], in experiment [2], in [4], in experiment [5] and in experiment [6]. For the same compound, the call in [7], in experiment [18], in experiment [8], in experiment [9], in experiment [10] and in experiment [11] was inactive. The compound was classed as inactive in experiment [12], in [13] and in experiment [14].
`COc1cc(C=O)cc2c1[C@H](COC(N)=O)[C@]1(OC(C)=O)ON2C[C@H]2[C@@H]1N2C(C)=O`: the concentration at half-maximal activity (AC50) in [1] is 0.54 µM (active); in [4], 0.155 µM (active); in experiment [5] it was 9.05 µM (active); in [6], 8.4 µM (active); in experiment [8], 8.47 µM (active); in [16], 33.4 µM (active). In addition, the AC50 in experiment [13] is 0.0965 µM (active); in experiment [14], 0.157 µM (active). Moreover, the outcome in experiment [2], in [7], in experiment [18], in experiment [15], in experiment [19] and in experiment [9] was inactive. For the same compound, the compound was classed as inactive in [10], in experiment [11] and in [12].

Values taken from PubChem BioAssay (EPA / NIEHS).
